An excerpt weighted towards active compounds, which were near 0.63% of everything screened.
NTR1 agonist: activates human neurotensin receptor 1; activation, % at 20 µM; hit rate 0.17% among 330,000; P30989; NTR1-U2OS beta-arrestin-GFP spot imaging, agonist mode;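 active = activation at or above 40% of the spot to cytoplasm intensity ratio, with at least 20 cells analyzed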;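 also: 0% = DMSO without peptide and 100% = 100 nM NTR1 peptide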
Target sequence (P30989 whole entry, looked up): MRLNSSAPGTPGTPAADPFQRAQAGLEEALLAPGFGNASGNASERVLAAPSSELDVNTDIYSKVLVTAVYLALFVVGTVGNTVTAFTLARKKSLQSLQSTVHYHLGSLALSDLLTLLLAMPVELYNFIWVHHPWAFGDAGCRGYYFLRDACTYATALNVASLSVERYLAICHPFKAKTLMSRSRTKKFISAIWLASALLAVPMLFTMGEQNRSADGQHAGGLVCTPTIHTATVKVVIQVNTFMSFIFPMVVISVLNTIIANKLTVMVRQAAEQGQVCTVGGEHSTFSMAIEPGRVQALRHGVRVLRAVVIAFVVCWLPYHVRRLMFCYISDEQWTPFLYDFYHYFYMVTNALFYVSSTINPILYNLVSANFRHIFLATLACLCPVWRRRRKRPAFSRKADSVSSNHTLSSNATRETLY
HIF act: HIF pathway transcriptional activation; U2OS HRE-luciferase reporter, luminescence; normalized: DMSO 0%, desferrioxamine 100%; activation, % at 7.5 µM (by protocol); hit rate 0.32% among 300,000; AID 1910;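 active = mean activation of at least 10% of the iron chelator positive control signal, with at least half of replicates also reaching 10%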
Platelet DG rel: modulates dense granule release in human platelets. inhibition, %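 (compounds screened at 7.5 µM in platelet-rich plasma)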. human platelet-rich plasma, SFLLRN dense granule ATP release, luminescence. hit rate 0.22% among 300,000;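 active = mean replicate score, as percent of positive control, at or above 50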
* marks the source's active call; other numbers are inactive results.

`Cc1ccc(NC(=S)Nc2ccc(Br)cc2)cc1` gave NTR1 agonist 2, HIF act 2 and Platelet DG rel 8.
For COCCCC1CCN(C(=O)C2CCC(=O)N(C3CCCC3)C2)CC1 (stereo not given) the results were NTR1 agonist 0, HIF act -1 and Platelet DG rel 7.
Screening Cc1ccn2c(Nc3ccc4c(c3)OCO4)c(-c3ccccn3)nc2c1 returned NTR1 agonist 8, HIF act 3 and Platelet DG rel 10.
Screening CCCCC(=O)NC(c1ccccc1)c1ccc2cccnc2c1O (stereo not given) returned NTR1 agonist 1, HIF act 48* and Platelet DG rel -1.
Screening Cc1ccc(C(=O)N/C(=C\c2ccc(-c3cccc([N+](=O)[O-])c3)o2)C(=O)NCCCN2CCOCC2)cc1 returned NTR1 agonist 1, HIF act -1 and Platelet DG rel -13.
CCCCSc1nc(C)c(CC(=O)O)c(=O)[nH]1 was read as NTR1 agonist -1, HIF act -2 and Platelet DG rel 4.
COc1cc(C(CCN2CCOCC2)c2c(OC)cc(OC)c3c(-c4ccccc4)cc(=O)oc23)cc(OC)c1OC (stereo not given) was read as NTR1 agonist 4.
CCOc1nc(-c2ccccc2Cl)ccc1C#N was read as NTR1 agonist 1, HIF act 1 and Platelet DG rel -1.
For CC(=O)c1cccc(-n2nnnc2SCC(=O)N2CCCC2)c1 the results were NTR1 agonist -1, HIF act 0 and Platelet DG rel 50*.
`Cc1ccc2nc(-c3ccc(N)cc3)sc2c1` gave NTR1 agonist 5, HIF act -1 and Platelet DG rel 23.
For CCN(CCn1cccn1)Cc1cn[nH]c1-c1cccc2ccccc12 the results were NTR1 agonist 0, HIF act 0 and Platelet DG rel 59*.
`COc1ccc(C(=O)CCNc2ccc(C)c(Cl)c2)cc1` gave NTR1 agonist -2, HIF act 0 and Platelet DG rel 0.
For OC1O[C@H](c2ccc3c(c2)OCO3)[C@H]2CO[C@H](c3ccc4c(c3)OCO4)[C@@H]12 (stereo not given in full) the results were NTR1 agonist -6, HIF act 0 and Platelet DG rel -1.
`CC(=O)NC(c1ccc(C(C)C)cc1)c1ccc2cccnc2c1O` (stereo not given) gave NTR1 agonist 2, HIF act 163* and Platelet DG rel 16.
For Cc1ccccc1C1CC(c2ccccc2OC(F)F)Nc2ncnn21 (stereo not given) the results were NTR1 agonist 1, HIF act 0 and Platelet DG rel -1.
`C=CCn1c(-c2cnn(-c3ccccc3)c2N)n[nH]c1=S` gave NTR1 agonist 0, HIF act 0 and Platelet DG rel 13.
For CC(=O)Nc1cc([N+](=O)[O-])ccc1N1CCOCC1 the results were NTR1 agonist 0, HIF act 0 and Platelet DG rel 2.
Screening CC(=O)NC(c1cccs1)c1cc([N+](=O)[O-])c2cccnc2c1O (stereo not given) returned HIF act 18* and Platelet DG rel 12.
For CCc1ccc(/C=N/NC(=O)c2nnn(-c3nonc3N)c2CN2CCOCC2)cc1 the results were NTR1 agonist 4, HIF act 0 and Platelet DG rel 50*.
CCn1c(O)c(C=C2N=c3ccccc3=N2)sc1=S was read as NTR1 agonist 1, HIF act 1 and Platelet DG rel -4.
Screening Cn1cc(C(=O)N2CCCCCC2)c(=O)c2cc(S(=O)(=O)N3CCCCC3)ccc21 returned NTR1 agonist 0, HIF act 0 and Platelet DG rel 1.
Clc1c(CSc2nc3ccccc3o2)nc2ccccn12 was read as NTR1 agonist 3 and HIF act -1.
Screening C=CCn1c(CCC(O)COCCCCC)n[nH]c1=S (stereo not given) returned NTR1 agonist -1, HIF act 0 and Platelet DG rel -3.
CCOc1ccc(OCC(=O)Nc2nccs2)cc1 was read as NTR1 agonist 0, HIF act -2 and Platelet DG rel 69*.
`c1ccc(-c2nnc3ccc(N4CCCC4)nn23)cc1` gave NTR1 agonist 2, HIF act 0 and Platelet DG rel -18.
`COC(=O)c1nc(N)sc1C` gave NTR1 agonist -2, HIF act 0 and Platelet DG rel 13.
`CCOC(=O)C1=C(CS(=O)(=O)c2ccc(C)cc2)NC(=O)NC1c1ccc(O)c(OC)c1` (stereo not given) gave NTR1 agonist 1, HIF act -1 and Platelet DG rel -2.
For CCN(CC)S(=O)(=O)c1ccc2c(c1)nc(CCC(=O)O)n2C the results were NTR1 agonist 2, HIF act 0 and Platelet DG rel 60*.

Assay outcomes from PubChem BioAssay.
